Data published in PubChem BioAssay AID1159580 (chemical genetic matrix, 2015).
Values joined by “and” are separate entries in the source; they are usually repeats but may differ in a detail not shown here. Equal values may be shown once. The whole screen tested about 5,500 compounds, of which about 2,000 (36%) were called active. About 18% were inconclusive and are not listed. Cut-off read from the data, not from the text of the source: active = normalized growth mostly below about 0.91 (no sharp cut-off); inconclusive = no clear call, values can overlap the other calls; inactive = mostly above about 0.92. The list shows a part of the results.

Assay: chemical genetic growth profiling, strain panel (AID 1159580);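 note: tested at 20 µM; growth read once vehicle control cultures reached saturation at 30 °C; 1 = growth at the plate median or of vehicle wells; lower values mean less growth of the strain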
Details: S. cerevisiae deletion strains, growth OD

Measured: normalized growth

COC(=O)C[C@H]1C(C)(C)[C@@H](OC(C)=O)[C@@H]2CC3C4CC(=O)O[C@@H](c5ccoc5)[C@]4(C)CCC3[C@@]1(C)C2=O (some centres not stated)
inactive: locus YAL013W, strain DEP1, hits give low values 1 | locus YAL021C, strain ccr4, hits give low values 0.979 | locus YAL026C, strain drs2, hits give low values 1.01 | locus YAL030W, strain snc1, hits give low values 1 | locus YBL061C, strain skt5, hits give low values 1.02 | locus YBR009C, strain hhf1, hits give low values 0.988 | locus YBR021W, strain FUR4, hits give low values 0.965 | locus YBR023C, strain chs3, hits give low values 1.02 | locus YBR171W, strain sec66, hits give low values 1.03 | locus YBR229C, strain ROT2, hits give low values 0.999 | locus YBR231C, strain swc5, hits give low values 1.01 | locus YBR279W, strain paf1, hits give low values 1.01 | locus YCL011C, strain gbp2, hits give low values 1 | locus YCL016C, strain dcc1, hits give low values 1.01 | locus YCL029C, strain bik1, hits give low values 0.973 | locus YCL069W, strain vba3, hits give low values 1.01 | locus YCR088W, strain abp1, hits give low values 1.01 | locus YDL005C, strain med2, hits give low values 1.01 | locus YDL035C, strain GPR1, hits give low values 0.995 | locus YDL040C, strain nat1, hits give low values 1.01 | locus YDL074C, strain BRE1, hits give low values 0.985 | locus YDL101C, strain DUN1, hits give low values 1.02 | locus YDL134C, strain PPH21, hits give low values 1.04 | locus YDL185W, strain tfp1, hits give low values 1.02 | locus YDL192W, strain arf1, hits give low values 0.989 | locus YDR001C, strain nth1, hits give low values 1.01 | locus YDR069C, strain doa4, hits give low values 1.01 | locus YDR101C, strain arx1, hits give low values 0.996 | locus YDR137W, strain rgp1, hits give low values 1.01 | locus YDR159W, strain sac3, hits give low values 1.03 | locus YDR162C, strain NBP2, hits give low values 1.01 | locus YDR195W, strain ref2 0.98 | locus YDR297W, strain sur2, hits give low values 0.999 | locus YDR318W, strain mcm21, hits give low values 1.01 | locus YDR334W, strain swr1, hits give low values 1.01 | locus YDR335W, strain msn5, hits give low values 1.04 | locus YDR388W, hits give low values 1.02 | locus YDR392W, strain spt3, hits give low values 1.02 | locus YDR502C, strain sam2, hits give low values 1.04 | locus YEL003W, strain gim4, hits give low values 1.01 | locus YEL037C, strain rad23, hits give low values 1.01 | locus YEL061C, strain CIN8 (second series), hits give low values 1.01 | locus YEL061C, strain CIN8, hits give low values 0.995 | locus YER015W, strain faa2, hits give low values 1 | locus YER016W, strain bim1, hits give low values 1.01 | locus YER110C, hits give low values 1.02 | locus YER111C, strain swi4, hits give low values 1.02 | locus YER155C, strain BEM2 (second series), hits give low values 1.03 | locus YER155C, strain BEM2, hits give low values 1 | locus YER167W, strain BCK2, hits give low values 0.996 | locus YFR010W, strain ubp6, hits give low values 1 | locus YGL078C, strain dbp3, hits give low values 1.01 | locus YGL086W, strain mad1, hits give low values 1.01 | locus YGL167C, strain pmr1, hits give low values 1.02 | locus YGL173C, strain kem1, hits give low values 1.02 | locus YGL227W, strain vid30, hits give low values 1.02 | locus YGL240W, strain doc1, hits give low values 1.03 | locus YGL248W, strain PDE1, hits give low values 1.04 | locus YGL253W, strain hxk2, hits give low values 1.01 | locus YGR135W, strain pre9, hits give low values 1.07 | locus YGR252W, strain gcn5, hits give low values 1.05 | locus YHR013C, strain ard1, hits give low values 1.02 | locus YHR027C, strain rpn1, hits give low values 1.02 | locus YHR030C, strain SLT2, hits give low values 0.994 and 1.02 | locus YHR079C, strain IRE1 (second series), hits give low values 1.01 | locus YHR079C, strain IRE1, hits give low values 1.01 | locus YHR094C, strain hxt1, hits give low values 1.01 | locus YHR129C, strain ARP1, hits give low values 1.01 | locus YHR142W, strain chs7, hits give low values 0.997 | locus YHR200W, strain rpn10, hits give low values 1 | locus YIL066C, strain RNR3, hits give low values 0.997 | locus YIL073C, strain SPO22, hits give low values 1.01 | locus YIL125W, strain kgd1, hits give low values 1 | locus YIR030C, strain dcg1, hits give low values 1.01 | locus YJL092W, strain hpr5, hits give low values 1.01 | locus YJL095W, strain BCK1 (second series), hits give low values 1 | locus YJL095W, strain BCK1, hits give low values 1.04 and 1.01 | locus YJL115W, strain asf1, hits give low values 1.01 | locus YJL129C, strain trk1, hits give low values 1.01 | locus YJL134W, strain LCB3, hits give low values 0.99 | locus YJL154C, strain vps35, hits give low values 1 | locus YJL164C, strain tpk1, hits give low values 1 | locus YJL166W, strain qcr8, hits give low values 0.999 | locus YJL168C, strain set2, hits give low values 1.02 | locus YJL187C, strain SWE1 (second series), hits give low values 1.05 | locus YJR066W, strain TOR1, hits give low values 0.963 | locus YKL009W, strain mrt4, hits give low values 0.998 | locus YKL068W, hits give low values 1.01 | locus YKL085W, strain MDH1 (second series), hits give low values 1 | locus YKL085W, strain MDH1, hits give low values 1 | locus YKL160W, strain elf1, hits give low values 1.02 | locus YKL190W, strain CNB1, hits give low values 1 | locus YKR001C, strain vps1, hits give low values 0.995 | locus YKR026C, strain gcn3, hits give low values 1.01 | locus YKR091W, strain srl3, hits give low values 1.01 | locus YLL001W, strain dnm1, hits give low values 1.01 | locus YLL026W, hits give low values 1 | locus YLL041C, strain sdh2, hits give low values 1 | locus YLR027C, strain aat2, hits give low values 0.999 | locus YLR039C, strain RIC1, hits give low values 0.993 | locus YLR058C, strain SHM2, hits give low values 1.02 | locus YLR102C, strain apc9, hits give low values 1.02 | locus YLR113W, strain HOG1, hits give low values 0.988 | locus YLR221C, strain rsa3, hits give low values 0.999 | locus YLR258W, strain gsy2, hits give low values 1.01 | locus YLR262C, strain YPT6 (second series), hits give low values 0.955 | locus YLR268W, strain sec22, hits give low values 0.985 | locus YLR320W, strain mms22, hits give low values 1.02 | locus YLR342W, strain FKS1, hits give low values 1 | locus YLR357W, strain rsc2, hits give low values 1.03 | locus YLR370C, strain arc18, hits give low values 1.02 | locus YLR371W, strain rom2, hits give low values 0.989 | locus YLR384C, strain iki3, hits give low values 1.02 | locus YLR418C, strain cdc73, hits give low values 1.04 | locus YML016C, strain PPZ1, hits give low values 1.01 | locus YML032C, strain rad52, hits give low values 0.994 | locus YML120C, strain ndi1, hits give low values 1.02 | locus YML124C, strain tub3, hits give low values 1.01 | locus YMR058W, strain fet3, hits give low values 1.01 | locus YMR078C, strain ctf18, hits give low values 1.02 | locus YMR125W, strain sto1, hits give low values 1.01 | locus YMR129W, hits give low values 0.999 | locus YMR205C, strain PFK2, hits give low values 1 | locus YMR223W, strain ubp8, hits give low values 1.01 | locus YMR231W, strain pep5, hits give low values 1.01 | locus YMR307W, strain GAS1, hits give low values 0.876 | locus YNL067W, strain RPL9B, hits give low values 1.05 | locus YNL071W, strain lat1, hits give low values 1.02 | locus YNL183C, strain NPR1, hits give low values 0.981 | locus YNL209W, strain ssb2, hits give low values 0.996 | locus YNL233W, strain BNI4, hits give low values 0.988 | locus YNL248C, strain rpa49, hits give low values 1 | locus YNL250W, strain rad50, hits give low values 1.04 | locus YNL271C, strain bni1, hits give low values 1.01 | locus YNL298W, strain CLA4, hits give low values 1.01 | locus YNL307C, strain MCK1, hits give low values 1.03 | locus YNL322C, strain KRE1 (second series), hits give low values 1.02 | locus YNR049C, strain mso1, hits give low values 0.996 | locus YNR052C, strain pop2, hits give low values 1.04 | locus YOL012C, strain htz1 0.967 | locus YOL147C, strain pex11, hits give low values 1.01 | locus YOR001W, strain rrp6, hits give low values 1.01 | locus YOR061W, strain CKA2, hits give low values 0.992 | locus YOR069W, strain VPS5, hits give low values 1 | locus YOR070C, strain gyp1, hits give low values 1.01 | locus YOR080W, strain dia2, hits give low values 1.01 | locus YOR083W, strain WHI5, hits give low values 1.02 | locus YOR106W, strain vam3, hits give low values 0.988 | locus YOR136W, strain idh2, hits give low values 1.02 | locus YOR144C, strain elg1, hits give low values 1.02 | locus YOR184W, strain ser1, hits give low values 0.973 | locus YOR231W, strain MKK1, hits give low values 1.01 | locus YOR265W, strain rbl2, hits give low values 1.01 | locus YOR270C, strain vph1, hits give low values 0.902 | locus YOR290C, strain snf2, hits give low values 1.02 | locus YOR316C, strain cot1, hits give low values 1.02 | locus YPL051W, strain arl3, hits give low values 1.02 | locus YPL078C, strain atp4, hits give low values 1.03 | locus YPL106C, strain sse1, hits give low values 1.02 | locus YPL240C, strain hsp82, hits give low values 1 | locus YPL241C, strain CIN2, hits give low values 0.988 | locus YPL256C, strain CLN2, hits give low values 0.996 | locus YPR119W, strain clb2, hits give low values 1.01 | locus YPR141C, strain kar3, hits give low values 1.01 | locus YPR163C, strain tif3, hits give low values 1.03 | locus YPR167C, strain met16, hits give low values 1.02 | strain wtn01, hits give low values 1
